Only some compounds are listed: those with a hit (about 19% of all), similar ones and a draw of the others.
HT1080 IDH1KD tx: toxicity to HT-1080 IDH1 knockdown cells (counter line); HT-1080 IDH1 knockdown viability, ATP luminescence, 48 h; Potency, µM (doses to about 46.1 µM), inactives show at the top dose activity, negative = toxicity, actives largely listed as cytotoxic; 360,000 tested, 2% active; AID 686971;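 note: 0% = DMSO wells and -100% = cell-free medium wells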
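IDH1KD HT-1080 cells, 750/well, RPMI + 5% FBS; compound pinned after 2 h settling; 48 h, 37 °C; CellTiter-Glo luminescence; % activity normalised to DMSO and no-cell wells; curves fitted, classed by r2 and efficacy.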
HT1080NT lethal: kills 2HG-producing HT-1080-NT fibrosarcoma cells | HT-1080-NT fibrosarcoma viability, CellTiter-Glo ATP luminescence, 48 h | Potency, µM (doses to about 46.1 µM), for inactives: at the highest dose activity, negative = less viability, actives largely listed as cytotoxic | 360,000 tested, 1.6% active;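 note: NT is the 2HG producing partner of a matched IDH1 knockdown line; 0% = DMSO-treated cells and -100% = media-only wells without cells; nearly all actives have a fitted effect of over 55% in size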
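Toxicity toward the 2HG-producing NT line was scored as %Activity, normalised to DMSO and no-cell wells, from CellTiter-Glo luminescence after 48 hours' treatment.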
KB-V1 MDR tox: KB-V1 MDR subline cytotoxicity; KB-V1 MDR cells viability, CellTiter-Glo, 72 h; Potency, µM (highest dose often 46.1 µM), most hits filed as cytotoxic; 400,000 tested, 3.4% active; note: nearly all actives have a fitted effect of over 60% in size
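Potencies derive from concentration-effect curves fitted to normalized luminescence (CellTiter-Glo) of KB-V1 cells treated for 72 h at 37 degrees C in phenol-red-free DMEM containing 10% FBS.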
TDP1 cell CPT: growth inhibition of DT40 Tdp1-/-;hTDP1 cells with camptothecin (screen for TDP1 inhibitors). chicken DT40 Tdp1-/-;hTDP1 cells + 20 nM CPT, ATP luminescence, 48 h. Potency, µM (highest dose often 46.2 µM), without a hit: at the top dose activity change, negative = growth inhibition, most hits filed as inhibitors. 420,000 tested, 12% active; note: nearly all actives have a fitted effect of over 55% in size
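Chicken DT40 Tdp1-/- cells stably complemented with human TDP1 were seeded at 400 cells/well in medium containing 20 nM camptothecin, exposed to pin-transferred compounds, and grown at 37 °C for at least 48 hr. Viability was read as ATP luminescence.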
DT40 TDP1 no CPT: qHTS for Inhibitors of human tyrosyl-DNA phosphodiesterase 1 (TDP1): qHTS in cells in absence of CPT; DT40 Tdp1-/- hTDP1 cells, no CPT, ATP luminescence, 48 h; AID 686978, 2013; Potency, µM (series often up to 46.2 µM), without a hit: at the top dose activity change, negative = growth inhibition, actives largely listed as inhibitors; 420,000 tested, 15% active; note: nearly all actives have a fitted effect of over 55% in size
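Chicken DT40 Tdp1-/- cells stably complemented with human TDP1 were seeded at 400 cells/well with DMSO in place of 20 nM camptothecin. After compound pinning, cells grew at least 48 hr at 37 °C; viability read by CellTiter-Glo luminescence.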
KB-3-1 tox: kills parental KB-3-1 adenocarcinoma cells; KB-3-1 viability, CellTiter-Glo ATP luminescence, 72 h; Potency, µM (series often up to 46.1 µM), actives largely listed as cytotoxic; 400,000 tested, 1.4% active; note: nearly all actives have a fitted effect of over 60% in size
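KB-3-1 cells, DMEM (no phenol red) + 10% FBS; compound by pin transfer, 72 h, 37 °C. Readout: CellTiter-Glo luminescence after 10 min. Data normalized, curve-fitted.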
* marks the source's active call; other numbers are inactive results; i = inactive; ? = inconclusive; · = not tested or not shown. Calls come from the whole dose curve; as a rule, active = well fitted curve in the direction sought with a large enough effect; inconclusive = small, poorly fitted or top-dose-only effect, or another doubt; inactive = no such curve, though single readings can be large; an effect the other way counts as inactive or inconclusive. Unless noted, % is set by controls: 0 for no effect and ±100 for the full control effect; potency is the fitted concentration of half-maximal effect.

SMILES	HT1080 IDH1KD tx	HT1080NT lethal	KB-V1 MDR tox	TDP1 cell CPT	DT40 TDP1 no CPT	KB-3-1 tox
CC(Oc1ccc(Cl)cc1Cl)c1ccnc2nc(N3CCOCC3)nn12 (configuration not stated)	-18%	-17%	?	?	18µM*	i
Cc1nc2c(C(=O)NCc3ccccc3Cl)cnn2c(C)c1Cc1c(F)cccc1Cl	·	·	i	8.2µM*	8.2µM*	i
Cc1ccc2nc(-c3ccc(NC(=O)CCS(=O)(=O)c4ccccc4)cc3)sc2c1	-3%	-21%	i	?	26µM*	i
COc1cc(OC)c(-c2nc(-c3ccncc3)no2)cc1OC	3%	3%	i	?	16µM*	i
CC(C)S(=O)(=O)N1CCN(c2ccnc3cc(Cl)ccc23)CC1	-4%	-4%	?	?	?	i
CSc1ccccc1OCc1cc(C(=O)N(C)Cc2cnccn2)no1	15%	12%	i	-6%	11%	i
CN1c2ccc(Cl)cc2C(=O)NC1c1ccc([N+](=O)[O-])s1 (configuration not stated)	23µM*	?	i	21µM*	23µM*	i
CC(CCc1ccc(O)cc1)NCCC(c1ccccc1)c1ccccc1 (configuration not stated)	21µM*	21µM*	?	?	5.2µM*	?
CCS(=O)(=O)N1CCC(C(=O)NCCc2ccccc2)CC1	6%	-3%	i	1%	-5%	i
Cc1csc2c(=O)n(CCO)c(=O)[nH]c12	-3%	7%	i	-19%	-6%	i
Cc1cccc(OCCn2c(-c3ccc(Cl)cc3)nc3ccccc3c2=O)c1	·	·	?	-10%	0%	i
Cc1ccc(NC(=O)C2(S(=O)(=O)c3ccc(Cl)cc3)CC2)c(Br)c1	-4%	0%	?	?	16µM*	i
CCOc1ccccc1-n1c(SCC(=O)NC2CCCC2)nnc1-c1ccoc1C	3%	7%	i	?	14µM*	i
CC(C)N(CC(=O)Nc1ccc(Cl)cc1C(F)(F)F)C(=O)CCl	6.5µM*	6.5µM*	?	21µM*	6.5µM*	i
COc1ccc(N(CC(=O)NCCc2cccc(C)c2)S(=O)(=O)c2c(C)nn(C)c2C)cc1	·	·	i	?	?	i
O=[N+]([O-])c1ccc(S(=O)(=O)N2CCN(c3ccccn3)CC2)cc1	1%	2%	i	5%	-10%	i
CCOc1ccc(CC(=O)NCC(=O)NCc2cc(=O)n(C)c(=O)n2C)cc1	2%	15%	?	6%	0%	i
COc1ccc(NC(=O)Cn2nnc(C(=O)NCc3ccccc3Cl)c2N)cc1Cl	·	·	·	9%	3%	·
CN(C)CCCN1C(=O)c2cccc3cccc(c23)C1=O	?	?	i	?	?	?
Cc1cc(=O)oc2cc(OCC(=O)Nc3c(C(C)C)cccc3C(C)C)ccc12	·	·	i	?	13µM*	i
O=S1(=O)CC(N2CCSCC2)CN1Cc1cn(Cc2ccc(F)cc2)nn1 (configuration not stated)	12%	9%	i	4%	-11%	i
COc1cc(C2(c3ccc(O)c(OC)c3)C(=O)Nc3c(C)cc(Br)cc32)ccc1O	?	?	i	2%	0%	i
Cc1cc(Cl)c(S(=O)(=O)N2CCN(c3ccccn3)CC2)cc1OCC(N)=O	-2%	11%	i	11%	-2%	i
COC(=O)c1cc(NC(=O)c2cc(-c3ccc(C(F)(F)F)cc3)oc2C(F)(F)F)ccc1N1CCOCC1	-3%	-2%	?	?	21µM*	?
CCCCCC1(C(=O)OCC)CC(CSC(=N)N)OC1=O (configuration not stated)	2%	1%	i	21µM*	16µM*	?
SMILES	HT1080 IDH1KD tx	HT1080NT lethal	KB-V1 MDR tox	TDP1 cell CPT	DT40 TDP1 no CPT	KB-3-1 tox
O=C(O)Cc1csc(-c2ccc(Cl)cc2)n1	·	·	·	0%	-18%	·
COc1cccc(NC(=O)CSc2nc3c([nH]c4ccccc43)c(=O)n2-c2cc(C)cc(C)c2)c1	·	·	·	1%	12%	·
CCCCc1ncc(/C=C(\Cc2cccs2)C(=O)O)n1Cc1ccc(C(=O)O)cc1	·	·	·	-20%	-8%	·
CC(NC(=O)/C=C/c1cnc2ccccc2n1)C12CC3CC(CC(C3)C1)C2 (configuration not stated)	0%	-6%	?	?	18µM*	i
CCOC(=O)c1cc(C)n(CC2CCC(C(=O)Nc3ccc(OC)cc3)CC2)c1C (configuration not stated)	·	·	·	15µM*	21µM*	·
CCC(C)n1c(=O)c(C(=O)Nc2ccccc2S(N)(=O)=O)c(O)c2ccccc21 (configuration not stated)	?	?	?	?	?	16µM*
S=C(NCc1cccc(Cl)c1)NC1CCCCC1	-1%	-1%	18µM*	-13%	?	?
N/C(CSc1ccc(Cl)cc1)=N\S(=O)(=O)c1ccc(Cl)cc1	-17%	-18%	i	-5%	-19%	i
CC(C)N(Cc1ccccc1)C(=O)CC(=O)N(Cc1ccccc1)C(C)C	14%	13%	?	10%	-29%	i
COc1ccc(-c2cc(C(F)(F)F)nc(SCCC(=O)Nc3cccc(O)c3)n2)cc1	·	·	?	·	·	i
COC(=O)c1cc2oc(C)cc2n1Cc1c(C)cc(C)cc1C	·	·	i	1%	2%	i
CC(C(=O)N1CCCC1)N(c1ccc(Cl)cc1)S(C)(=O)=O (configuration not stated)	-2%	-4%	i	-9%	-3%	i
CC(=O)Nc1cccc(-c2ccnc3c2CC(C(=O)NCc2cccs2)O3)c1 (configuration not stated)	0.65µM*	?	i	0.92µM*	0.65µM*	5.8µM*
COc1cccc(-c2cc(NC=O)c3ncc(-c4cccc(C(=O)NCCN(C)C)c4)n3c2)c1	21µM*	23µM*	i	?	?	i
O=C(Nc1cccc([N+](=O)[O-])c1)Nc1cccc([N+](=O)[O-])c1	?	?	i	4.6µM*	2.9µM*	i
CN1C=CC(=O)[C@@H](O)[C@H]1c1ccccc1Br	12%	12%	i	12%	11%	i
CCOC(=O)c1ccccc1NS(=O)(=O)c1ccccc1	-11%	-12%	?	-12%	-17%	i
CCOC(=O)c1cnc2c(ccc3ccccc32)c1Nc1ccccc1O	·	·	i	21µM*	?	i
